Here are results for 16 molecules from paper PMC5540273 (PLoS ONE, 2017).

Each structure is given as a SMILES string.

Among the test systems are PIK3C2G; PIK3CA; PIK3CB; PIK3CD; PIK3CG; PIKFYVE; PIM1; PIM2; PIM3.
What all share (conditions): concentration: 1 μM, replicates: in singlicate; n = 1
The test system of a further assay is T1, PIK4CB.
T1 construct: gene PI4KB
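Note: KINOMEscan kinase panel screen.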

Take `Cl.Cl.NC(CNC(=O)c1cc(Br)c(-c2ccnc3[nH]ccc23)s1)c1ccccc1` (stereo not shown) [GSK1322949]: the “%Inh” value with PIK3C2G stood at 0%; with PIK3CA, 1%; in the assay with PIK3CB, 0%; in the assay with PIK3CD, 0%; in the assay with PIK3CG, 22%; in the assay with PIK4CB, 0%. Moreover, the “%Inh” value in the assay with PIKFYVE worked out at 0%; with PIM1, 40%; with PIM2 it was 0%; in the assay on PIM3, 34%.

Consider `CN(C)CCOc1ccc(-c2cc(-c3ccc(Cl)c(O)c3)c(-c3ccncc3)[nH]2)cc1.Cl.Cl` [SB-684387], for which the “%Inh” value in the assay on PIK3C2G was 30%; in the assay on PIK3CA it was 9%; in the assay on PIK3CB, 54%; in the assay with PIK3CD it was 8%; with PIK3CG, 13%; with PIK4CB it was 26%. The “%Inh” value with PIKFYVE was 45%; in the assay with PIM1, 22%; with PIM2, 0%; in the assay on PIM3, 13%.

On to `COc1cccc(CC(=O)N2CCc3cc(-c4cn(C)c5ncnc(N)c45)ccc32)c1` [GSK2608899], for which the “%Inh” value is recorded as 0% in the assay on PIK3C2G; 6% in the assay with PIK3CA; 14% in the assay on PIK3CB; 0% with PIK3CD; 27% with PIK3CG; 0% with PIK4CB. The “%Inh” value turned out to be 0% with PIKFYVE, 19% in the assay on PIM1, 0% in the assay with PIM2 and 2% in the assay with PIM3.

For `CC(C)NCC(Cc1ccccc1)NC(=O)c1cc(Br)c(-c2ccnc3[nH]ccc23)s1.Cl.Cl` (stereo not shown) [GSK1383281], the “%Inh” value with PIK3C2G, in the assay on PIK3CA, in the assay on PIK3CB, with PIK3CD, in the assay with PIK3CG and in the assay on PIK4CB was 0% each time. The “%Inh” value was found to be 0% in the assay with PIKFYVE, 11% in the assay on PIM1, 0% with PIM2 and 0% with PIM3.

Turning to `CSc1ccc(NC2=C(c3ccc(Cl)cc3)C(=O)NC2=O)cc1` [SB-317658], the “%Inh” value in the assay with PIK3C2G came to 15%; in the assay on PIK3CA it was 0%; with PIK3CB, 24%; in the assay with PIK3CD, 54%; with PIK3CG it was 0%; in the assay with PIK4CB, 27%. Moreover, the “%Inh” value in the assay on PIKFYVE was 0%; in the assay on PIM1 it was 1%; in the assay on PIM2, 0%; in the assay on PIM3, 12%.

`CN(c1ccc(F)c(NC(=O)c2cccc(OC(C)(C)C#N)c2Cl)c1)c1ccc2nc(NC(=O)C3CC3)sc2n1`: the “%Inh” value with PIK3C2G stood at 30%; in the assay with PIK3CA, 0%; in the assay on PIK3CB, 9%; with PIK3CD, 0%; in the assay on PIK3CG, 5%; in the assay on PIK4CB it was 0%. The “%Inh” value in the assay on PIKFYVE is on record as 50%; in the assay on PIM1, 0%; with PIM2, 14%; with PIM3 it was 6%.

With `Cc1ccc(NC(=O)c2cccc(N3CCCCC3)c2)cc1-c1ccc(C(=O)NCC2CC2)cc1` [GSK1917008], the “%Inh” value in the assay on PIK3C2G is reported as 45%; with PIK3CA it was 1%; in the assay on PIK3CB it was 0%; with PIK3CD, 25%; in the assay with PIK3CG, 0%; with PIK4CB it was 11%. Further, the “%Inh” value in the assay with PIKFYVE was 0%; in the assay with PIM1, 15%; with PIM2 it was 0%; with PIM3, 0%.

For the molecule `O=C(O)C(F)(F)F.O=c1[nH]ccc2nc(N[C@@H]3CCNC3)nc(Nc3cc(Cl)cc(Cl)c3)c12` [GSK2188764], the “%Inh” value is on record as 18% with PIK3C2G; 7% in the assay with PIK3CA; 25% in the assay with PIK3CB; 43% with PIK3CD; 53% in the assay on PIK3CG; 56% in the assay with PIK4CB. Besides, the “%Inh” value in the assay with PIKFYVE is given as 20%; in the assay with PIM1, 44%; in the assay on PIM2, 0%; with PIM3, 66%.

As for `Cl.Cl.NCC(NC(=O)c1cc(-c2cccnc2)c(-c2ccnc3[nH]ccc23)s1)c1ccccc1` (stereo not shown) [GSK1323434], the “%Inh” value in the assay on PIK3C2G was 0%; in the assay with PIK3CA, 0%; in the assay with PIK3CB it was 0%; with PIK3CD, 2%; in the assay on PIK3CG, 0%; in the assay with PIK4CB, 0%. The “%Inh” value in the assay on PIKFYVE amounted to 59%; with PIM1, 16%; with PIM2 it was 0%; in the assay on PIM3 it was 0%.

For `CC(=O)Nc1cn2nc(Oc3cccc(NC(=O)c4cccc(C(F)(F)F)c4)c3)ccc2n1`, the “%Inh” value in the assay with PIK3C2G, in the assay with PIK3CA, in the assay on PIK3CB, in the assay on PIK3CD, in the assay with PIK3CG and in the assay with PIK4CB was 0% in each case. The “%Inh” value in the assay with PIKFYVE came to 0%; in the assay with PIM1, 9%; in the assay on PIM2, 9%; in the assay with PIM3 it was 0%.

Regarding `Fc1cc(Cl)ccc1Nc1ccnc2cc(-c3ccc(CN4CCSCC4)o3)ccc12` [GW560106], the “%Inh” value in the assay with PIK3C2G was 0%; in the assay on PIK3CA, 0%; in the assay with PIK3CB, 0%; in the assay on PIK3CD it was 9%; with PIK3CG, 0%; in the assay on PIK4CB, 0%. The “%Inh” value with PIKFYVE came to 1%; with PIM1, 8%; with PIM2, 0%; in the assay with PIM3 it was 0%.

As to `CC(C)c1nc(-c2ccc(F)c(NS(=O)(=O)c3c(F)cccc3F)c2)c(-c2ccnc(Nc3ccc(N4CCOCC4)nc3)n2)s1` [GSK1804250], the “%Inh” value amounted to 0% with PIK3C2G; 0% in the assay with PIK3CA; 0% in the assay with PIK3CB; 10% in the assay with PIK3CD; 0% in the assay on PIK3CG; 0% in the assay on PIK4CB. The “%Inh” value with PIKFYVE is 66%; in the assay on PIM1, 7%; in the assay on PIM2, 0%; in the assay with PIM3, 0%.

As for `Fc1cc(Cl)ccc1Nc1ccnc2cc(-c3ccc(CN4CCOCC4)o3)ccc12` [GW560109], the “%Inh” value in the assay on PIK3C2G is reported as 0%; in the assay with PIK3CA it was 0%; with PIK3CB it was 0%; with PIK3CD, 21%; in the assay on PIK3CG, 0%; in the assay with PIK4CB it was 16%. The “%Inh” value in the assay with PIKFYVE is 5%; in the assay on PIM1 it was 0%; in the assay with PIM2 it was 0%; with PIM3, 0%.

As to `Nc1cccc(-c2ccc3c(N)n[nH]c3c2)c1` [GSK2193613], the “%Inh” value is 0% with PIK3C2G; 0% in the assay on PIK3CA; 40% in the assay on PIK3CB; 2% with PIK3CD; 0% with PIK3CG; 0% with PIK4CB. Further, the “%Inh” value with PIKFYVE was determined as 0%; with PIM1, 11%; with PIM2, 0%; with PIM3, 0%.

Take `CC(C)c1nc(-c2cccc(NS(=O)(=O)c3c(F)cccc3F)c2)c(-c2ccnc(Nc3ccc(N4CCOCC4)nc3)n2)s1.Cl` [GSK1723980]: the “%Inh” value in the assay on PIK3C2G, in the assay with PIK3CA, in the assay on PIK3CB, in the assay with PIK3CD, in the assay with PIK3CG and with PIK4CB was 0% in each case. In addition, the “%Inh” value with PIKFYVE, in the assay on PIM1, with PIM2 and in the assay with PIM3 was 0% throughout.

As for `CS(=O)(=O)c1cccc(CNc2nc(Nc3ccc4c(c3)CCC(=O)N4)ncc2C(F)(F)F)c1`, the “%Inh” value is listed as 9% in the assay with PIK3C2G; 0% in the assay on PIK3CA; 3% with PIK3CB; 0% with PIK3CD; 0% in the assay with PIK3CG; 0% in the assay on PIK4CB. The “%Inh” value with PIKFYVE was 28%; with PIM1, 10%; with PIM2 it was 0%; in the assay on PIM3, 32%.
